# Assay results published in PubChem BioAssay (NCATS).
# Results filed as inconclusive are left out. Calls of active or inactive are those of the source. Calls come from the whole dose curve; as a rule, active = well fitted inhibition curve with a large enough effect; inconclusive = small, poorly fitted or top-dose-only effect; inactive = flat fitted curve, though single readings scatter.
# Target: Phospholipid hydroperoxide glutathione peroxidase GPX4 (Homo sapiens) (UniProt P36969)
# Test: Primary qHTS Assay for Inhibitors of Recombinant Selenoprotein Glutathione Peroxidase 4 (GPX4) (AID 1845192); note: nearly all actives have a fitted effect of over 65% in size
# Details: recombinant GPX4, GR-coupled NADPH fluorescence, 15 min; series mostly up to 50 µM; activity change, negative = inhibition: at the top concentration
# Description: Assay Provider: Elias S.J. Arner MD PhD.
# Department of Medical Biochemistry and Biophysics
# Karolinska Institutet, Solna, Stockholm, Sweden
# Selenoprotein glutathione peroxidases (GPX), like the ubiquitously expressed GPX1 and the ferroptosis modulator GPX4, enact their antioxidant activities by reducing hydroperoxides using glutathione. […] GPX1 and GPX4 inhibitors have thus shown promise as anti-cancer agents. Existing inhibitors are often promiscuous, or modulate GPX activity only indirectly, so novel direct inhibitors identified through screening against GPX1 and GPX4 could be valuable. Here, we developed optimized glutathione reductase (GR)-coupled GPX assays for the biochemical high-throughput screen (HTS) of almost 12,000 compounds with known mechanisms of action. Initial hits were triaged using a GR counter-screen, assessed for isoform specificity using a separate GPX2 assay, and were assessed for general selenocysteine-targeting activity using a thioredoxin reductase (TXNRD1) assay. With this suite of assays, we identified novel GPX1/GPX2- and GPX4-specific inhibitors and can here present a validated pipeline for future discovery research for selenoprotein-targeting agents.
# SEQUENCE No. (e.g., 1, 2, 3, etc.); […] (e.g., Cells, Incubation, Reagent, etc.); VALUE; DESCRIPTION.
# 1; Reagent 1; 3 uL; 333.33 nM GPx4 enzyme or no enzyme control in 1536-well, black, solid Greiner assay plate.
# 2; Compound; 25 nL; Kalypsis pin tool (Wako USA) equipped with a 1536-well pin head.
# 3; Incubation; 30 min; room temperature.
# 4; Reagent 2; 1 uL; 500 nM GR, 5 mM GSH, 2.5 mM NADPH solution
# 5; Reagent 3; 1 uL; 2.5 mM CHP in 50% EtOH.
# 6; Detection; Fluorescence; ViewLux microplate reader, excitation 340 nm and emission 450 nm.
# 7; Incubation; 15 min; room temperature.
# 8; Detection; Fluorescence; ViewLux microplate reader, excitation 340 nm and emission 450 nm.
# NOTES (numbers refer to Sequence numbers above)
# 1. 3 µL of 333.33 nM GPX4 and 0.016% BSA in assay buffer (50 mM Tris-HCl, 2 mM EDTA (pH 7.5), 150 mM NaCl) was added to columns 3-48 of 1536-well plates using a BioRAPTR Flying Reagent Dispenser (Let's Go Robotics (LGR), Carlsbad, CA). A no-enzyme control (0.01% BSA in TES assay buffer) was added to columns 1-2.
# 2. 25 nL, library and DMSO controls were added to each well with a pin tool (Kalypsys).
# 3. The assay plates were incubated for 30 minutes at room temperature.
# 4. 1 µL of master mix (500 nM glutathione reductase (GR), 5 mM reduced glutathione (GSH), 2.5 mM NADPH in assay buffer) was added.
# 5. 1 µL of cumene hydroperoxide (CHP) ([2.5 mM] in 50% EtOH) was then added within 5 minutes to initiate the reaction. Final concentrations were: 200 nM GPX4, 1 mM GSH, 0.5 mM CHP, 0.5 mM NADPH, 100 nM GR, 0.01% BSA.
# 6. Initial fluorescence readout (t=0) at 340/450 nm was measured using a ViewLux multimodal detector (PerkinElmer, Waltham, MA).
# 8. Endpoint fluorescence readout (t=15) at 340/450 nm was measured 15 min after room temperature incubation.
# % is set by controls: 0 for no effect and ±100 for the full control effect; potency is the fitted concentration of half-maximal effect.
# Phospholipid hydroperoxide glutathione peroxidase GPX4 (Homo sapiens), sequence (P36969 whole entry, looked up): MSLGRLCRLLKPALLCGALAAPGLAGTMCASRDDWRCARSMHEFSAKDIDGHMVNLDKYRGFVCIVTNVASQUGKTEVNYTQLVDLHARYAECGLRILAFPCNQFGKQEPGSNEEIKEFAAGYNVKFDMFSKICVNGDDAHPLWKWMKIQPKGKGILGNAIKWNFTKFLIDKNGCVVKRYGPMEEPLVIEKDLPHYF
SMILES,"activity change, negative = inhibition",outcome,Potency
CC1=C2C(=O)C3[C@@H](CC=C4C[C@@H](O)CC[C@@]43C)[C@@H]2CC[C@]12O[C@@H]1C[C@H](C)CN[C@H]1[C@H]2C (stereo not given in full),3.94% [at 27.8 µM] (inactive),,
CCCCCCCCCCCCCC(=O)O[C@@H]1[C@@H](C)[C@@]2(O)[C@@H](C=C(CO)C[C@@]3(O)C(=O)C(C)=C[C@@H]23)C2C(C)(C)[C@@]21OC(C)=O (stereo not given in full),,inactive,
C[N+]1(C)CCN(c2ccccc2)CC1,,inactive,
Cc1cccc(NC(=O)N[C@@H]2N=C(c3ccccc3)c3ccccc3N(C)C2=O)c1,-6.01% (inactive),,
CCCN1CCc2cc(O)cc3c2[C@H]1Cc1ccc(O)c(O)c1-3,,inactive,
CCC(C)(OC(C)=O)C(=O)O[C@H]1[C@H](OC(C)=O)C[C@@H]2[C@@](C)([C@@H]3C[C@H]4C=CO[C@H]4O3)[C@H](C)C[C@H](OC(C)=O)[C@@]2(COC(C)=O)[C@@]12CO2 (stereo not given in full),-16.5% [at 15.3 µM] (inactive),,
CC(C)(C)c1o[nH]c(=O)c1CC(N)C(=O)O (stereo not given),,inactive,
CCCN(CCC)[C@@H]1CCc2cccc(O)c2C1,,inactive,
C[C@@]12C[C@@H](c3ccoc3)OC(=O)C1CC[C@]1(C)[C@H]2[C@H]2C=C[C@]1(O)C(=O)O2 (stereo not given in full),,inactive [at 27.8 µM],
C[C@H]1C(=O)O[C@H]2[C@H](O)[C@]34C5OC(=O)[C@]3(O[C@@H]3OC(=O)[C@H](O)C34[C@H](C(C)(C)C)[C@H]5O)C12O (stereo not given in full),,inactive [at 27.8 µM],
CC(=O)O[C@H]1C[C@@H](OC(C)=O)C(C)(C)C2C[C@@H](O)[C@]3(C)C(CC[C@@]4(C)[C@H](C5=CC(=O)OC5O)C[C@H]5O[C@]543)[C@]21C (stereo not given in full),-19.2% [at 27.8 µM] (inactive),,
COC1C(O)C(C)OC(OC2C(CO)O[C@@H](O[C@@H]3CC4CCC5C(CC[C@]6(C)[C@@H](C7=CC(=O)OC7)CC[C@]56O)[C@@]4(C)[C@H](O)C3)C(O)C2O)C1O (stereo not given in full),1.2% [at 15.3 µM] (inactive),,
COC(=O)[C@@]12C(=O)C(C)C(=O)[C@]1(C)C(C)=C[C@H]1[C@]3(C=O)CC[C@H](OC(C)=O)C(C)(C)[C@H]3CC[C@@]12C (stereo not given in full),-18.1% [at 27.8 µM] (inactive),,
CC(Cc1ccc(OCC(=O)O)cc1)NCC(O)c1cccc(Cl)c1 (stereo not given),,inactive,
Clc1ccc(N2CC3CCC(C2)N3)nn1,,inactive,
CCNC1(c2cccs2)CCCCC1=O (stereo not given),2% (inactive),,
C/C(O)=C(\C#N)C(=O)Nc1cc(Br)ccc1Br,-30% (inactive),,
CC12CCC3C(CCC4(O)CC(O)CCC34C=O)C1(O)CCC2C1=CC(=O)OC1 (stereo not given),-1.17% (inactive),,
CCCC[N+]1(C)C2CC(OC(=O)[C@H](CO)c3ccccc3)CC1C1OC12 (stereo not given in full),,inactive,
CC(N)Cc1ccc(O)cc1 (stereo not given),-1.72% (inactive),,

SMILES,"activity change, negative = inhibition",outcome,Potency
C[C@H](Cc1ccc2c(c1)OC(C(=O)O)(C(=O)O)O2)NC[C@H](O)c1cccc(Cl)c1,,inactive,
C[C@@H]1O[C@@H](O[C@H]2C[C@@H](O)[C@]3(CO)[C@@H]4C(CC[C@]3(O)C2)[C@@]2(O)CC[C@H]([C@@H]3COC(=O)C3)[C@@]2(C)C[C@H]4O)[C@H](O)[C@H](O)[C@H]1O (stereo not given in full),0.202% (inactive),,
Oc1ccc2c3c1O[C@H]1[C@H](N(CCCl)CCCl)CC[C@@]4(O)[C@@H](C2)N(CC2CC2)CC[C@]314,-3.35% [at 9.73 µM] (inactive),,
CN[C@H]1[C@H](O)[C@H](O[C@@H]2[C@@H](O)[C@H](O[C@H]3O[C@H]([C@H](C)O)[C@@H](O)[C@H](O)[C@H]3N)[C@@H](N)C[C@H]2N)OC[C@@]1(C)O,5.74% (inactive),,
CCCCCCC(=O)O[C@H]1CC[C@H]2[C@@H]3CC[C@H]4CC(=O)C=C(C)[C@]4(C)[C@H]3CC[C@]12C,,,6.31 µM (active)
Oc1ccc2c3c1O[C@H]1c4[nH]c5ccccc5c4C[C@@]4(O)C(C2)N(CC2CC2)CCC314 (stereo not given in full),0.107% (inactive),,
C/C=C(\C)C(=O)O[C@H]1[C@H](OC(C)=O)[C@]2(CO)[C@H](O)[C@H](O)[C@]3(C)C(=CCC4[C@@]5(C)CC[C@H](O[C@@H]6O[C@H](C(=O)O)[C@@H](O)[C@H](O[C@@H]7OC[C@H](O)[C@H](O[C@@H]8OC[C@H](O)[C@H](O)[C@H]8O)[C@H]7O)[C@H]6O[C@@H]6O[C@H](CO)[C@@H](O)[C@H](O)[C@H]6O)C(C)(C)C5CC[C@]43C)[C@@H]2CC1(C)C (stereo not given in full),2.03% [at 9.73 µM] (inactive),,
CCN1C[C@]2(OC(=O)c3ccccc3NC(C)=O)CC[C@H](OC)[C@@]34[C@@H]2C[C@@H]([C@@H]13)[C@@]1(O)C[C@H](OC)[C@H]2C[C@@H]4[C@]1(O)[C@H]2OC,10.1% (inactive),,
COC1CC(O[C@H]2CC[C@]3(C=O)C4CC[C@]5(C)[C@@H](C6=CC(=O)OC6)CC[C@]5(O)[C@@H]4CC[C@]3(O)C2)OC(C)C1O[C@@H]1O[C@H](CO)[C@@H](O)[C@H](O)[C@H]1O (stereo not given in full),,inactive [at 15.3 µM],
C=C[C@H]1CN2CC[C@H]1C[C@@H]2[C@@H](O)c1ccnc2ccccc12,,,inactive
N=C(N)c1ccc(CS(=O)(=O)F)cc1,,inactive,
CCCC(=O)OC(C(Cl)(Cl)Cl)P(=O)(OC)OC (stereo not given),,inactive [at 100 µM],
COC([CH2][Hg])CNC(=O)c1ccccc1OCC(=O)O (stereo not given),-3.05% [at 15.3 µM] (inactive),,
CN1C(=O)N(c2ccc(C#N)c(C(F)(F)F)c2)C(=O)[C@]1(CO)c1ccccc1,1.68% (inactive),,
CN(N=O)c1ccc(O)c(O)c1,,inactive,
C=CCN1C[C@@H](C)N([C@H](c2ccc(C(=O)N(CC)CC)cc2)c2cccc(OC)c2)C[C@@H]1C,-8.55% (inactive),,
C[N+](C)(C)CC#CCOC(=O)Nc1cccc(Cl)c1,,inactive,
O=C(NCNC(=O)NC1C(=O)NC(=O)N1CO)NC1C(=O)NC(=O)N1CO (stereo not given),,inactive,
CN1CCCC1CCOC(c1cc2nccc(C(=O)O)c2[nH]1)c1ccccc1Cl (stereo not given),0.97% (inactive),,
CC(C)C1(OO)C=C2C(=O)CC3C(C)(C(=O)O)CCCC3(C)C2CC1 (stereo not given),-12.9% [at 27.8 µM] (inactive),,
